According to the supplement of paper PMC11417369:
In all, about 25,000 sequences were measured (“ln(normalized median fluorescence intensity)”: median about 6.7, highest 2% from about 10 on). For the sample, the highest values were picked, then their nearest neighbours and some sequences at random.

test system: PfHDP1 homeodomain (GST-tagged); test: gcPBM binding intensity (ln(normalized median fluorescence intensity)); higher = stronger DNA binding
How it was run: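 An Agilent 4 × 180k array carrying primer-extended double-stranded 36-bp intergenic genomic probes and negative controls received GST-tagged P. falciparum DNA-binding domains expressed in E. coli, about 25 μg on average, for 1 h. The binding buffer contained 1× PBS, 1% milk, 0.2 mg/ml BSA, 0.5% salmon testes DNA and 0.03% Triton X-100. Binding intensity is the top Masliner-normalised natural-log median intensity across replicate spots of either probe orientation, read after Alexa488 anti-GST antibody staining and a 488 nm scan.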

Sequence	gcPBM binding intensity (ln)
AATATAAATAAAAACACACACACACCCATATATATA [CACACA_site2267]	7.13
TAATTATCACATTGCACACACATTTCCTTTTACATT [CACACA_site3443]	9.61
TGGGAAAAAATATATGCACACCCCCCAAAAAAAAAA [CACACA_site8696]	10.6
GATAGACACGTGCACACATGCAATACTTTATTCAGT [TGCATGCA_site778]	10
AATGCTATCATTAATGCACACATTTAAAATTAATAT [CACACA_site3548]	10
TGCACAAAATTATGCACACACCTAAAATTAATTTTT [CACACA_site5596]	10.8
TTAACAAATAAATGCACACATATATATAAATAATAT [CACACA_site28]	9.43
ATATTTCATTAATGAACACACAAAGAGGTATATAAA [CACACA_site1519]	6.86
TTATGGAAAAATATAACACACAATGATTTTTTATAA [CACACA_site1831]	6.33
ATATATATATATAAATGTACATTTTTCAATAGTTTT [XGTACX_site7449]	8.98
TATATTTATGTATATGTGCACATAAATTTAAGAATG [GTGCAC_site9512]	10.9
TTATTGTAAATATATGCATGTGCAAAATGAAAAAAA [TGCATGCA_site399]	10.5
ATTATGCACCAACACACACACACACCCCTAAAAAAT [CACACA_site2568]	11.5
TATATAACCGAGTGCACACACAAAAAAAAAGTGAAC [CACACA_site6806]	10.8
ATCTAAATTTTTCCATGTACATATACTTTTATGCAT [XGTACX_site2683]	7.08
ATTTATATTACCCTTGCATGTAGGTGCAATTTTTTT [TGCATGCA_site757]	10.5
TTTTGTTTATGTGTGCATTATATTATATTTTTTATT [TGCATGCA_negctrl_site146]	10.2
TTTTTTTTTTATGAAAGTACATATGAAAAATACGAA [XGTACX_site3451]	6.53
ATAGGCACTTTTTGCACACGTATGAATAACAAAATA [CACACA_site5069]	10.4
AATTTAATATAATGCACACATAAAAAAAAAAAATTC [CACACA_site1504]	10.6
AAAATGTGCATATTTGCACACTTCAATATATATATA [CACACA_site1791]	11.2
TTAAAGCTGACATATACACACATACATAAATTCATA [CACACA_site5377]	6.75
TTAGTATATACATTTGCACACATTATTTTTTAACAT [CACACA_site2618]	10.5
AATCGAAATCGTGCACGGACACATGCAGTAGCCGAG [XGTACX_site6001]	10.2
